# VDR inhibitor: blocks the human vitamin D receptor. VDR-SRC2-3 peptide fluorescence polarization, 2 h. Potency, µM, for the others: max response, negative = inhibition, hits mostly inhibitors. 400,000 tested, 0.93% active. AID 504847
# Target sequence (P11473 whole entry, looked up): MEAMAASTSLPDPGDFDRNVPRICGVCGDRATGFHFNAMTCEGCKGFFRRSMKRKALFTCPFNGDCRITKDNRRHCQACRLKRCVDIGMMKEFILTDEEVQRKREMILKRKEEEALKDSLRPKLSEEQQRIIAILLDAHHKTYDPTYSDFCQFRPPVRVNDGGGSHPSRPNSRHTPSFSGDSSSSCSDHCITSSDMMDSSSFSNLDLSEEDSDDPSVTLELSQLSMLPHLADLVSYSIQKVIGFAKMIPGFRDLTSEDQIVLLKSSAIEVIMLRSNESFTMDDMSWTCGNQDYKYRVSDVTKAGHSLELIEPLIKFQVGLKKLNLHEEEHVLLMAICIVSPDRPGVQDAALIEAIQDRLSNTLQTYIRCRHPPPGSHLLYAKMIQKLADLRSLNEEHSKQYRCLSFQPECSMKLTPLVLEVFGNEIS
#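 Signal is fluorescence polarization, reporting how far test compounds block the interaction of VDR with the SRC2-3 coregulator peptide after a 2 h room-temperature incubation.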
# KAT2A inh: inhibitors of human GCN5L2 histone acetyltransferase; GCN5L2 HAT assay, ThioGlo1 CoA-SH fluorescence; Potency, µM (doses to about 58.9 µM), without a hit: at the top dose activity change, negative = inhibition, actives largely listed as inhibitors; 390,000 tested, 0.21% active; AID 504327
#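 Preincubate 20nM GCN5L2 with compound 15 min, RT → add 50uM ThioGlo1 + 75uM H3(1-25) + 70uM acetyl-CoA → read fluorescence 0 and 20 min. Primary qHTS; fluorescent artifacts likely.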
# DT40 TDP1 CPT: DT40-hTDP1 cell growth loss with CPT; Potency, µM (series often up to 46.2 µM), without a hit: at the highest dose activity change, negative = growth inhibition, usual class: inhibitors; AID 686979; 420,000 tested, 12% active; chicken DT40 Tdp1-/-;hTDP1 cells + 20 nM CPT, ATP luminescence, 48 h; further: nearly all actives have a fitted effect of over 55% in size
#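 Cell growth measured by CellTiter-Glo luminescence after a minimum 48 h, 37 C compound exposure with 20 nM CPT in Tdp1-knockout DT40 cells stably expressing hTDP1, seeded 400/well; qHTS titration format.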
# DT40 TDP1 no CPT: qHTS for Inhibitors of human tyrosyl-DNA phosphodiesterase 1 (TDP1): qHTS in cells in absence of CPT | DT40 Tdp1-/- hTDP1 cells, no CPT, ATP luminescence, 48 h | Potency, µM (top dose mostly 46.2 µM), inactives show top-dose activity change, negative = growth inhibition, hits mostly inhibitors | 420,000 tested, 15% active | AID 686978, 2013; further: nearly all actives have a fitted effect of over 55% in size
#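 Luminescent ATP content (CellTiter-Glo) served as the growth readout. Knockout chicken DT40 cells expressing human TDP1 were exposed to compounds without camptothecin for a minimum 48 hr at 37 °C.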
# PLK1 PBD inh: PLK1 (human) polo-box domain binding inhibition; P53350; Potency, µM, for inactives: max response, negative = inhibition, most hits filed as inhibitors; Plk1 PBD binding of FITC phosphopeptide, fluorescence polarization; AID 720504; 360,000 tested, 2.8% active; further: series mostly up to about 57 µM; nearly all actives have a fitted effect of over 65% in size
# TDP1 inh: inhibitors of human tyrosyl-DNA phosphodiesterase TDP1. Potency, µM (highest dose often 130 µM), inactives show top-dose activity change, negative = inhibition, usual class: inhibitors. 350,000 tested, 0.28% active. Q9NUW8. recombinant TDP1, AlphaScreen DNA substrate cleavage; further: nearly all actives have a fitted effect of over 40% in size
#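 E. coli-derived human Tdp1, 1 nM final. Cpd preinc 15 min RT; substrate 15 nM final, 5 min RT; AS bead mix 10 ug/ml final, 10 min RT. Signal loss = tyrosine-FITC cleavage. No-enzyme wells = max signal.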
# * = called active by the depositor; ? = inconclusive; · = no result given; [ ] = dose if it differs, or a comment. An excerpt weighted towards active compounds, which were near 18% of everything screened. The call rests on the fitted dose curve; in most records, active means well fitted curve in the direction sought with a large enough effect; inconclusive means small, poorly fitted or top-dose-only effect, or another doubt; inactive means no such curve, though single readings can be large; an effect the other way counts as inactive or inconclusive. On the % scale 0 is the no-effect control and ±100 the full control effect; potency means the concentration at half of the fitted maximal effect.
SMILES,VDR inhibitor,KAT2A inh,DT40 TDP1 CPT,DT40 TDP1 no CPT,PLK1 PBD inh,TDP1 inh
CC(=O)NC(c1ccc(F)c(F)c1)c1nc(-c2cc3ccccc3o2)cs1 (configuration not stated),·,·,-4%,?,-4%,·
CC(C)C1Cc2ccccc2-c2[nH]c(=S)[nH]c(=O)c21 (configuration not stated),4%,·,0%,6%,-22%,·
O=C(O)c1cc(C(=O)O)c(-c2ccccc2)c(C(=O)O)c1,10%,-4%,-7%,-6%,0%,3%
CN1Cc2c(C(=O)OC(C)(C)C)ncn2-c2ccsc2C1=O,-2%,-3%,0%,-4%,·,6%
COCCNC(=S)Nc1ccc(N2CCCCC2)cc1,32µM*,-12%,?,?,3.8µM*,2%
COc1ccc(NC(=O)c2nc3nc(C)cc(C(F)F)n3n2)c(C)c1,-17%,-3%,-4%,-1%,·,-3%
Cc1ccc(N/C(=C\C(=O)c2ccccc2)C(=O)O)cc1,-22%,-4%,-8%,-8%,-6%,2%
C/C(=N\NS(=O)(=O)c1cccc([N+](=O)[O-])c1)c1cccnc1,-24%,-4%,-3%,-9%,?,8%
Cc1ccnc(NC(=O)/C=C/c2ccccc2[N+](=O)[O-])c1,·,0%,·,·,·,1%
S=c1[nH]nc(CSCCOc2ccccc2)o1,9%,3%,-7%,-29%,-14%,11%
CCOC(=O)C1(Cc2cccc(OC)c2)CCN(Cc2cccc(OCC)c2O)CC1,-23%,-5%,23µM*,16µM*,0%,6%
COc1ccc(N2CCN(CC(O)COC(c3ccc(F)cc3)c3ccc(F)cc3)CC2)cc1 (configuration not stated),-2%,-4%,18µM*,29µM*,-6%,·
CCOc1ccc(N(C)C(=O)c2oc(=O)c3ccccc3c2-c2ccccc2)cc1,-5%,-12%,18µM*,15µM*,·,7%
CCN(c1ccccc1)S(=O)(=O)c1ccc(N2CCN(c3ccc(O)cc3)CC2)nc1,-2%,?,?,15µM*,-2%,10%
COc1ccc(/C=C/C(=O)c2cc(F)ccc2OC(=O)c2ccccc2C)cc1OC,?,-7%,0.92µM*,1µM*,-2%,3%
CC[C@@]1(O)C(=O)OCc2c1cc1n(c2=O)Cc2cc3c(CN(C)C)c(O)ccc3nc2-1,-5%,?,0.15µM*,0.18µM*,6µM*,-13%[56.1 µM]
CCOC(=O)/C=c1\s/c(=C\c2sccc2C)c(=O)n1CC(=O)NCc1ccc(C)cc1,·,-6%,·,·,·,2%
COc1ccc(NC(=O)CCc2nnc3n(C)c(=O)c4sccc4n23)cc1,-10%,-4%,?,-26%,·,1%
O=C(c1ccccc1F)n1c2c(c3ccccc31)CCCC2,-22%,0%,23µM*,?,1%,·
Cc1ccc(S(=O)(=O)Nc2cccc(-c3cn4cccc(C)c4n3)c2)c(C)c1,-4%,-6%,?,?,·,·
O=C(Cc1cccc(F)c1)N1CCOCC1,-10%,·,?,-1%,21µM*,·
O=C(Nc1cccc(Cl)c1)C1CC1c1ccccc1 (configuration not stated),-10%,·,6%,-15%,-14%,·
CC[C@@H]1OC(=O)[C@H](C)[C@H](O[C@@H]2C[C@](C)(OC)[C@H](O)[C@H](C)O2)[C@H](C)[C@H](O[C@@H]2O[C@@H](C)C[C@@H](N(C)C)[C@@H]2O)[C@](C)(O)C[C@H](C)C(=O)[C@H](C)[C@H](O)[C@]1(C)O,3%,7%[21.4 µM],·,·,·,4%[56.1 µM]
CCOc1cccc(NC(=O)C2CC(=O)N(C)C(=Nc3cccc(F)c3)S2)c1 (configuration not stated),-3%,-27%,?,18µM*,2%,-2%
Cc1ccc(NC(=O)CSc2nc3n[nH]c(C)c3c(=N)n2-c2cccc(C)c2)cc1,5%,-3%,5.8µM*,3.3µM*,·,2%
SMILES,VDR inhibitor,KAT2A inh,DT40 TDP1 CPT,DT40 TDP1 no CPT,PLK1 PBD inh,TDP1 inh
CC(C)(C)c1ccc(OCCC(=O)OCC(=O)NC(=O)NC2CCCC2)cc1,7%,-15%,18µM*,18µM*,5%,·
CC1=C(C(=O)c2ccccc2)C(c2ccc(O)cc2)NC(=S)N1 (configuration not stated),-10%,-2%,-3%,3%,-3%,1%
CCN(C(=O)COC(=O)c1cc([N+](=O)[O-])ccc1N1CCOCC1)c1ccccc1,-17%,-17%,?,15µM*,-6%,5%
Cc1ccc(-c2cc(C(=O)N/N=C/c3c(C)nn(-c4ccccc4)c3C)n[nH]2)s1,-1%,-9%,0.65µM*,0.82µM*,-9%,6%
CC(=O)Nc1ccc(-c2csc(N/N=C(/C)c3ccccc3)n2)cc1,?,-16%,21µM*,9.2µM*,-25%,·
c1ccc(SCc2nc3ccccc3[nH]2)nc1,17%,-1%,-6%,?,-10%,9%
COC(=O)[C@]12CCCCC=C1N(Cc1ccc(Cl)cc1Cl)C(=O)[C@H](CC(=O)N1CCCCC1)C2,·,·,?,18µM*,2%,·
O=C(Cc1ccccc1)NCC(=O)OCC(=O)c1ccc2ccccc2c1,-17%,·,-14%,-20%,·,1%
CCOc1ccc(NS(=O)(=O)c2ccc3[nH]c4c(c3c2)CCCC4)cc1,23%,-9%,-23%,?,·,9%
N#C/C(=C\Nc1ccc2cn[nH]c2c1)c1nc(-c2ccccc2)cs1,1%,-17%,?,16µM*,-9%,7%
Cc1ccc(OCCn2ccnc2)c(C)c1,15%,-3%,-9%,9%,1%,6%
CN(C)S(=O)(=O)c1ccc(Cl)c(NC(=O)COc2ccccc2[N+](=O)[O-])c1,-27%,-4%,?,3.3µM*,-11%,3%
Cc1cccc(N2CCN(C(=O)C3CCCCC3)CC2)c1C,11%,2%,29µM*,18µM*,-10%,4%
CCOc1ccc2nc(N3C(=O)/C(=C/c4ccc(Cl)cc4)NC3=S)sc2c1,-13%,2%,?,10µM*,?,7%
S=P(c1ccc(N2CCOCC2)cc1N1CCOCC1)(N1CCOCC1)N1CCOCC1,79µM*,9%,-25%,-18%,21µM*,0%
COc1ccccc1-c1noc2c1C(=O)N(C(=O)OC(C)(C)C)CC2,·,·,-8%,-7%,2%,·
COc1cccc(N2CCN(C(=O)c3nn(C)c4c3CSc3ccc(C)cc3-4)CC2)c1,6%,-8%,?,?,·,4%
CCOc1ccc2nc(NC(=S)NCc3ccccc3)sc2c1,?,-5%,?,?,27µM*,6%
CCNC(=O)/C(C#N)=C/c1c(N2CCN(c3ccc(OC)cc3)CC2)nc2c(C)cccn2c1=O,?,-5%,?,21µM*,24µM*,·

# Compound activity (PubChem)
